High-throughput results: PubChem, National Center for Advancing Translational Sciences (NCATS)
HPGD inh: blocks human HPGD enzyme activity | P15428 | purified HPGD, NADH fluorescence kinetic, PGE2 substrate | Potency, µM, for the others: at the highest dose activity change, negative = inhibition, most hits filed as inhibitors | 150,000 tested, 4.3% active | AID 894; active = well fitted inhibition curve with a large enough effect, not every such curve was filed as active; inconclusive = small, poorly fitted or top-dose-only effect, or another doubt; inactive = no such curve, though single readings can be large or run the other way; also: potency is read from the fitted curve at half-maximal effect
Target sequence (P15428 whole entry, looked up): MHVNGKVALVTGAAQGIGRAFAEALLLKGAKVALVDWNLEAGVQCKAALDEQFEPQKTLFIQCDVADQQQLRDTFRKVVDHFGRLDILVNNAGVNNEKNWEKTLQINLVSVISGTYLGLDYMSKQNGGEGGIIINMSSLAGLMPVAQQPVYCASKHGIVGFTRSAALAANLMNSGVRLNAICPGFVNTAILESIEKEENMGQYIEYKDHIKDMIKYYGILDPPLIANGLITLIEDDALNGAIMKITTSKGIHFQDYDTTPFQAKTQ
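20 nM HPGD preincubated 15 min at room temperature with compound in 50 mM Tris-HCl pH 8, 0.01% Tween 20. Started with 1 mM NAD+ and 30 uM prostaglandin E2; NADH fluorescence (360/450 nm) read 5 times over 30-s intervals, last minus first.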
12-hLO inh: 12-hLO (ALOX12) enzyme inhibition | purified 12-hLO, xylenol orange hydroperoxide absorbance | Potency, µM (top dose mostly 57.1 µM), for inactives: at the highest dose activity change, negative = inhibition, hits mostly inhibitors | 150,000 tested, 0.12% active | AID 1452; also: potency is read from the fitted curve at half-maximal effect; nearly all actives have a fitted effect of over 55% in size
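150 nM 12hLO, 25 mM Hepes pH 7.0 + 0.01% Triton X-100; cpd preinc 15 min RT; 40 uM arachidonic acid, 30 min RT; Fe-XO 30 min; A573/A405 ratio as read-out.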
IMPase Li inh: membrane-permeable IMPase blocker, potentiated with lithium | CHO-M1 cells, IP1 TR-FRET (IP-One), carbachol + lithium | Potency, µM (top dose mostly 59.4 µM), for the others: at the highest dose activity, negative = IMPase inhibition, actives largely listed as inhibitors | 210,000 tested, 0.35% active | AID 1457;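 also: IP1 builds up when IMPase is blocked and the TR-FRET signal falls; potency is read from the fitted curve at half-maximal effect; plate controls were basal vehicle for no effect and high inhibitor control for full effect; nearly all actives have a fitted effect of over 50% in size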
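Readout is a homogeneous TR-FRET IP1 immunoassay (Ex 320, Em 665 and 620), where raised cytosolic IP1 lowers signal. Cells were CHO-M1 treated 30 min at 37C with test compounds plus a little lithium; AC50 values came from Hill-equation fitting.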
IMPase cell inh: membrane-permeable compound that blocks inositol monophosphatase; P97697; CHO-M1 cells, IP1 accumulation, HTRF TR-FRET ratio; inhibition (IP1 accumulation), % at 46.1 µM; 120,000 tested, under 10 active; AID 901; active = well fitted curve in the direction sought with a large enough effect in the signal ratio, not every such curve was filed as active; inconclusive = small, poorly fitted or top-dose-only effect, or a change in a side signal; inactive = no such curve, though single readings can be large or run the other way; the % refers to the signal ratio;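 also: cells stimulated with carbachol in lithium chloride buffer; plate controls were DMSO basal wells for no effect and reference inhibitor wells for full effect; higher means more IMPase inhibition seen as more IP1 and lower FRET ratio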
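Cellular IMPase inhibition is scored as a rise in cytosolic IP1, detected by competitive TR-FRET between d2-labelled IP1 and a europium anti-IP1 antibody. M1-expressing CHO cells were stimulated with carbachol for 30 min at 37C, with lithium (50 mM LiCl) present in the buffer.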
NPSR antag: neuropeptide S receptor (human) antagonism, cAMP | Potency, µM (doses to about 38.3 µM), for inactives: at the top dose activity change, negative = inhibition, most hits filed as inhibitors | 220,000 tested, 1% active | AID 1461 | CHO-NPSR cells, cAMP TR-FRET, antagonist mode | Q6W5P4; also: potency is read from the fitted curve at half-maximal effect; nearly all actives have a fitted effect of over 50% in size
Target sequence (Q6W5P4 whole entry, looked up): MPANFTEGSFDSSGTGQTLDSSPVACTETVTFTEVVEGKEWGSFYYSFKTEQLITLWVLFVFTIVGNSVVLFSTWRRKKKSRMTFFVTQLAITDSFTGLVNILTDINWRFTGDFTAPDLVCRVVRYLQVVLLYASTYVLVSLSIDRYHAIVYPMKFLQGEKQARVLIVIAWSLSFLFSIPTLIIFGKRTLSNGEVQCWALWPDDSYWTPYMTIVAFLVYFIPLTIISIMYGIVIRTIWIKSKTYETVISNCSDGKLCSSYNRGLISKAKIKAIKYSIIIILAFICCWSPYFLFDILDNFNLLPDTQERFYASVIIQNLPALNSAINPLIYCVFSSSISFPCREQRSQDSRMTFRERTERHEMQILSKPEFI
ALDH1A1 inh: ALDH1A1 (human) enzyme inhibition | Purified ALDH1A1, NADH fluorescence, propionaldehyde substrate | Potency, µM (highest dose often 75.3 µM), for inactives: at the top dose activity, negative = inhibition, most hits filed as inhibitors | 220,000 tested, 7.3% active | AID 1030; active = well fitted inhibition curve with a large enough effect, not every such curve was filed as active; inconclusive = small, poorly fitted or top-dose-only effect, or another doubt; inactive = no such curve, though single readings can be large or run the other way;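 also: potency is read from the fitted curve at half-maximal effect; plate controls were no enzyme wells and a reference inhibitor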
Starred values were filed as active, the others as inactive; ? = inconclusive; · = no result given; [ ] = remark or other dose. An excerpt weighted towards active compounds, which were near 8.9% of everything screened. Unless noted, calls follow the shape of the dose curve; as a rule, active = well fitted curve in the direction sought with a large enough effect; inconclusive = small, poorly fitted or top-dose-only effect, or another doubt; inactive = no such curve, though single readings can be large; an effect the other way counts as inactive or inconclusive. Unless noted, % is scaled to controls: 0 for no effect and ±100 for the full control effect.

SMILES	HPGD inh	12-hLO inh	IMPase Li inh	IMPase cell inh	NPSR antag	ALDH1A1 inh
CC(=O)NCCC(=O)NCc1ccc(F)cc1	-8.8%	3.9%	29.6%[38.3 µM]	1.8	2.1%[46.1 µM]	-9.8%
O=[N+]([O-])c1ccc(OCc2nnc(-c3ccccc3)o2)cc1	·	·	3.1%	·	-4.6%	6.5%
CCOc1cc(-c2cc(-c3ccc(C)cc3)nc(N)c2C#N)ccc1O	-23.9%	?	16.3%[38.3 µM]	8.2	?	-10.7%
O=C(N=c1nc2ccccn2s1)c1ccccc1	-28.8%	0.7%	-12.0%[38.3 µM]	-8.6	3.6%[46.1 µM]	2.2%
O=C(Cc1cccs1)N/N=C/C=C\c1ccco1	-19.8%	-7.4%	-0.3%	8.5	-4.9%[46.1 µM]	25.1µM*
CC(=O)Oc1cccc(N2C(=O)C3CC=CCC3C2=O)c1 (centres undefined)	-3.4%	-3.2%	20.9%[38.3 µM]	2.2	-3.2%[46.1 µM]	4.2%
O=C(NCC1CCCO1)c1ccc(N2CCCCC2)nc1 (centres undefined)	14.1µM*	0.1%	47.1%[38.3 µM]	-3.2[1.84 µM]	-6.7%[46.1 µM]	?
Cc1cc(N2C(=O)C=CC2=O)c([N+](=O)[O-])cc1C	2.82µM*	-19.2%	9.0%	·	?	0.794µM*
Cc1ccsc1/C=C1\SC(=S)N(CC2CCCO2)C1=O (centres undefined)	·	·	22.7%	·	-17.5%	1µM*
O=C(CSc1ncc(-c2ccccc2)nn1)NCc1ccco1	-23.6%	-2.6%	22.7%[38.3 µM]	-0.8	-2.6%[46.1 µM]	-3.4%
CCC1CCCCN1S(=O)(=O)c1ccccc1[N+](=O)[O-] (centres undefined)	·	·	11.5%	·	21.4%	?
CCNc1ccc(S(=O)(=O)N(C)C)cc1NCC(=O)Nc1ccccc1Cl	·	·	3.7%	·	-28.4%	8.91µM*
CC(C)(C)C(=O)[C@@H]1[C@@H]2C(=O)N(c3ccc4c(c3)OCCO4)C(=O)[C@@H]2C2c3ccccc3C=CN21 (some centres undefined)	?	-9.9%	6.2%[38.3 µM]	-1.3	-15.6%[46.1 µM]	?
O=C(CCC1CCCCC1)NCc1ccccn1	31.6µM*	1.6%	10.4%	·	16.6%	4.1%
CC1CN(S(=O)(=O)c2cccc(C(=O)OCC(=O)Nc3ccc4c(c3)OCO4)c2)CC(C)O1 (centres undefined)	-5.8%	-6.0%	-4.9%[38.3 µM]	12.0	-19.3%[46.1 µM]	11.2µM*
O=C(Nc1ccc2ccccc2n1)C1CCCCC1	·	·	·	·	-56.1%	·
COc1ccc(OC)c(C2CC(=O)NC(SC)=C2C#N)c1 (centres undefined)	-16.5%	4.7%	6.8%[38.3 µM]	-3.9	-1.7%[46.1 µM]	-6.2%
N#CC1(Cc2ccc([N+](=O)[O-])cc2)c2ccccc2C=CN1C(=O)c1ccccc1 (centres undefined)	-9.4%	1.4%	20.1%[38.3 µM]	-4.1	-1.6%[46.1 µM]	?
CCOc1cc(/C=C(\C#N)c2[nH]nc(N)c2C#N)ccc1O	25.1µM*	-1.4%	-1.9%[38.3 µM]	4.4	-10.8%[46.1 µM]	?
Cc1csc(=Nc2ccccc2)n1Cc1ccco1	·	·	26.1%	·	-12.9%	15µM*
Cc1[nH]n(C(N)=S)c(=O)c1C(c1ccccc1)C(C#N)C#N (centres undefined)	-8.7%	-22.1%	-1.0%[38.3 µM]	-0.3	-12.9%[46.1 µM]	31.6µM*
Cc1ccc(C(=O)N/N=C/c2ccc(S(=O)(=O)O)o2)c(Cl)c1	-27.7%	-3.4%	36.9%[38.3 µM]	12.5	-17.7%[46.1 µM]	-8.6%
O=C1CCC(C(=O)N(c2ccccc2)C2(C(=O)NC3CCCCC3)CCCCC2)N1 (centres undefined)	·	-5.6%	·	10.6	-12.5%[46.1 µM]	7.08µM*
CCN1C(=O)/C(=C/c2cnn(CC)c2C)SC1=S	-15.3%	1.3%	1.1%	·	-0.2%	2µM*
CCNc1nc(NCC)nc(Oc2ccc(OCC)nn2)n1	-6.7%	1.9%	-23.3%[38.3 µM]	8.8	2.5%[46.1 µM]	10.3%
SMILES	HPGD inh	12-hLO inh	IMPase Li inh	IMPase cell inh	NPSR antag	ALDH1A1 inh
Cc1nnc(SC2CC(=O)N(c3ccccc3)C2=O)s1 (centres undefined)	12.6µM*	-2.3%	11.3%	1.8	2.2%[46.1 µM]	0.708µM*
O=C(COc1cc(F)ccc1[N+](=O)[O-])Nc1ccc(N2CCOCC2)cc1	·	·	-9.1%	·	1.2%	12.6µM*
CCN(CC)S(=O)(=O)c1ccc(OC)c(NC(=S)Nc2cccc(C)c2)c1	-14.4%	-18.5%	2.6%	·	-6.2%	11.2µM*
O=C1C2C3C=CC(C3)C2C(=O)N1CNc1ccccn1 (centres undefined)	-1.2%	-1.4%	18.9%[38.3 µM]	0.5	-6.9%[46.1 µM]	10.2%
CCCc1cc(=O)[nH]c(Nc2ccc(Cl)cc2)n1	·	·	-4.3%	·	11.7%	13.8%
S=C(Nc1cccnc1)Nc1cccc2cnccc12	·	·	7.9%	·	11.1%	12.6µM*
CCOC(=O)C1=C(c2ccccc2)N=c2s/c(=C\c3cccc(O)c3)c(=O)n2C1c1cccs1 (centres undefined)	-8.8%	-4.7%	-6.2%[38.3 µM]	-14.7	?	-3.9%
Cc1cc(C)c2c(=O)n(CC(=O)N3CCC(N4CCCCC4)CC3)sc2n1	12.6µM*	-11.4%	11.9%[38.3 µM]	3.7	-13.9%[46.1 µM]	12.6µM*
O=C(N/N=C/c1coc2ccccc2c1=O)c1ccccc1	·	·	-1.3%	·	-9.0%	3.98µM*
Cc1ccc(O)c(N=NC2=C(O)CC(C)(C)CC2=O)c1	-18.5%	-5.3%	23.1%	·	-16.6%	6.31µM*
C[N+](C)(C)c1ncnc2c1ncn2[C@@H]1C[C@H](O)[C@@H](CO)O1	-8.3%	2.9%[11.4 µM]	-8.7%	·	·	-2.2%[13.5 µM]
O=C(CCC1CCCCC1)Nc1ccccc1-c1ccccc1	-15.7%	-3.6%	12.5%[38.3 µM]	-3.8	-22.1%[46.1 µM]	?
COc1ccc(Nc2c3c(c(C#N)c4nc5ccccc5n24)CCC3)cc1	1.26µM*	-2.0%	-1.2%[38.3 µM]	6.7	-10.5%[46.1 µM]	?
CCOc1ccc(N2C(=O)CC(SCCN)C2=O)cc1 (centres undefined)	-5.6%	3.2%	-1.2%[38.3 µM]	-5.7	-19.1%[46.1 µM]	3.16µM*
N#C/C(=C/c1ccc(N2CCOCC2)o1)c1nc2ccccc2[nH]1	-7.8%	-5.2%	28.6%	?	?	-5.7%
Cc1ccc(CCN2CC(C(=O)NCc3ccco3)CC2=O)cc1 (centres undefined)	-12.5%	6.8%	1.6%[38.3 µM]	1.6	-11.5%[46.1 µM]	28.2µM*
Cc1ccc(S(=O)(=O)NNC(=O)c2ccccc2O)cc1	?	0.7%	-3.3%	·	20.5%	-2.8%
CCC[C@H](N[C@@H](C)C(=O)N1[C@@H]2CCCC[C@H]2C[C@H]1C(=O)O)C(=O)OCC	-16.2%	-4.2%[0.00818 µM]	5.4%	·	·	7.2%
O=[N+]([O-])c1ccccc1-c1cc(-c2ccccc2O)n[nH]1	12.6µM*	-9.9%	12.3%	·	-13.4%	?
c1ccc(Oc2cccc(CN3CCOCC3)c2)cc1	25.1µM*	10.9%	42.9%[38.3 µM]	?	-0.4%[46.1 µM]	?
CC1CCCN(C(=O)CCCn2c(=S)[nH]c3ccccc3c2=O)C1 (centres undefined)	7.94µM*	-0.4%	27.7%[38.3 µM]	-2.3	-6.7%[46.1 µM]	17.8µM*
